# The source made the active and inactive calls. Unless noted, how the calls were made is not given here.
# Experiments:
# [1] = tested on: Wnt5a (protein binding on small-molecule microarray); experiment: small molecules binding Wnt5a protein – biophysical, small-molecule microarray, 635/667 nm fluorescence, primary screen (AID 1142); conditions: 635 nm fluorescence, higher = more signal;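 further: fluorescence read at 667 nm with signal to noise per printed feature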
# [2] = ATP-based viability of Huh7 replicon cells – cell-based, CellTiter-Glo luminescence, basal, 48 h, cytotoxicity control for HCV replication inhibitor project, primary screen (AID 1143); conditions: higher = more signal, called active from +8 up or from −8 down;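 further: Huh7 hepatoma cells carrying a hepatitis C replication reporter with no stimulus; test concentration not given here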
# [3] = Pseudomonas biofilm growth suppression – PAO1 strain, BacTiter-Glo luminescence, LB-PBS, primary screen (AID 1144); conditions: P. aeruginosa PAO1 biofilm, 12 h, higher = more signal
# [4] = basal CRE-LacZ reporter activity in PC12 – cell-based, unstimulated, primary screen (AID 1145); conditions: no forskolin, luminescence, 4.5 h, higher = more signal, called active from +8 up or from −8 down
# [5] = forskolin-driven CRE-LacZ activity in PC12 – cell-based, CRE-LacZ reporter, forskolin-stimulated, primary screen (AID 1146); conditions: luminescence, 4.5 h, higher = more signal, called active from +8 up or from −8 down;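 further: PC12 cells with 6xCRE LacZ reporter stimulated by forskolin 10 µM; beta-galactosidase reporter signal reflecting CREB driven transcription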
# [6] = biological target: Streptavidin (Streptomyces avidinii) (UniProt P22629); experiment: compounds binding control protein streptavidin – biophysical, small-molecule microarray, 635/667 nm fluorescence, artefact control for SMM compound annotation, primary screen (AID 1147); conditions: higher = more signal;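 further: signal reflects streptavidin binding to arrayed compounds as a control protein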
# [7] = probe aInhba binding on compound microarray – biochemical, small-molecule microarray, 635/667 nm fluorescence, primary screen (AID 1148); conditions: higher = more signal;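 further: score merges 667nm spot fluorescence with signal-to-noise for antibody binding to printed compounds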
# [8] = biological target: Torsin-1A (Homo sapiens) (UniProt O14656); experiment: TOR1A wild-type binding on microarray – cell lysate, small-molecule microarray, lysate, 635/667 nm, primary screen (AID 1149); conditions: COS7 hTOR1A-WT lysate, 635 nm fluorescence, higher = more signal
# [9] = biological target: Torsin-1A (Homo sapiens) (UniProt O14656); experiment: torsin A mutant lysate binding on microarrays – cell lysate, small-molecule microarray, COS7 lysate, 635/667 nm fluorescence, primary screen (AID 1150); conditions: COS7 hTOR1A mutant lysate, 635 nm fluorescence, higher = more signal;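 further: score pools 667 nm emission and signal to noise measuring lysate protein binding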
# [10] = tested on: Sonic hedgehog protein (Shh); experiment: Sonic hedgehog microarray binding compounds – biochemical, small-molecule microarray, 635/667 nm fluorescence, primary screen (AID 1151); conditions: 635 nm fluorescence, higher = more signal;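 further: Shh protein binding to compounds spotted on small-molecule microarray slides; score combines spot fluorescence intensity with signal-to-noise across triplicate slides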
# Torsin-1A (Homo sapiens), sequence (O14656 whole entry, looked up): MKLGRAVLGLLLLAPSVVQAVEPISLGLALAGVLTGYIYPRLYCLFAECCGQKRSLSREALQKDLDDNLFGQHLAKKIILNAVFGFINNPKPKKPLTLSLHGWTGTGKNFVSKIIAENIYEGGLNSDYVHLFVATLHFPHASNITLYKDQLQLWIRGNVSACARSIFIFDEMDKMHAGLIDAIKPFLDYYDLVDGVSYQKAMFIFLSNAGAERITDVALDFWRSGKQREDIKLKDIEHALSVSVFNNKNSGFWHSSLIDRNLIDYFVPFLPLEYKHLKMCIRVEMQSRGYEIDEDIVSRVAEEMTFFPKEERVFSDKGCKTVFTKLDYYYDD
# Streptavidin (Streptomyces avidinii), sequence (P22629 whole entry, looked up): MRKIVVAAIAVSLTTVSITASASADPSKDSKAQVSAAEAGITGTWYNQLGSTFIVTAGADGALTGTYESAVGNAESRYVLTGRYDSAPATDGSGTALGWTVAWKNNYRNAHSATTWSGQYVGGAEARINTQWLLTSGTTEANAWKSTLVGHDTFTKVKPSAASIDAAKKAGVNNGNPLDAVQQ
SMILES,composite z-score [1],z-score [2],z-score [3],z-score [4],z-score [5],composite z-score [6],composite z-score [7],composite z-score [8],composite z-score [9],composite z-score [10]
CCOC(=O)C[C@H]1[C@H](OC(=O)c2ccccc2-c2ccccc2)[C@@H](NC(=O)Cc2ccc(OC)cc2)c2cc(OCCCO)ccc2N1C(=O)c1ccccc1,0.222,-0.0369 (inactive),0.817 (inactive),4.57 (inactive),2.83 (inactive),-0.105,-0.287,-0.259,0.405,-0.127
[N-]=[N+]=NCc1ccccc1C[C@]1(C(=O)NCC(O)CO)N=C(c2ccc(OCCCO)cc2)O[C@H]1c1ccccc1N=[N+]=[N-] (stereo not given in full),0.376,-2.54 (inactive),-0.000841 (inactive),0.241 (inactive),-1.78 (inactive),0.22,0.403,0.26,0.67,-1.48
COc1ccc(CCNC(=O)[C@@]2(Sc3ccc(C)cc3)CC(=O)N(Cc3ccccc3Cl)[C@@H]2c2ccc(CO)cc2I)cc1,-0.234,-2.2 (inactive),0.0319 (inactive),0.569 (inactive),1.12 (inactive),-0.539,0.12,-0.794,-0.491,0.153
O=C1O[C@H](c2ccccc2)[C@H](c2ccccc2)N2[C@H]1[C@@H](C(=O)Nc1nc3ccccc3s1)[C@]1(C(=O)Nc3ccccc31)[C@H]2c1ccc(O)cc1,0.0365,-1.69 (inactive),-0.363 (inactive),0.478 (inactive),0.757 (inactive),1.2,-0.0736,-0.0245,0.414,1.51
Cc1ccc(S[C@]2(C(=O)NCCN3CCOCC3)CC(=O)N(Cc3cc(C(F)(F)F)cc(C(F)(F)F)c3)[C@@H]2c2ccc(CO)cc2I)cc1,-0.314,-2.42 (inactive),-0.956 (inactive),0.389 (inactive),-0.0376 (inactive),-0.71,-0.183,-2,0.561,-0.4
COC(=O)[C@@]1(Cc2ccccc2)[C@H]2c3cc(C(=O)N4CCCC4)n(Cc4ccc(C)o4)c3C[C@H]2CN1C(=O)c1ccccc1,-0.135,-2.17 (inactive),-0.544 (inactive),0.962 (inactive),1.16 (inactive),1.15,0.181,0.0769,0.537,-0.21
CCOC(=O)C1=CCC(c2ccc([N+](=O)[O-])cc2)N(S(=O)(=O)c2ccc(C)cc2)C1 (stereo not given),0.0898,-3.94 (inactive),0.203 (inactive),0.687 (inactive),0.264 (inactive),0.653,0.111,0.242,0.103,-0.377
NCCCCCNC(=O)[C@H]1C[C@H]2C(=O)NCC(=O)N2[C@H]1c1cccc(OCCO)c1,0.584,0.241 (inactive),-0.147 (inactive),-1.08 (inactive),0.0161 (inactive),0.579,-0.144,0.483,0.727,2.01
COC(=O)c1ccc(C(O)C2C=CC3C(=O)N(c4ccccc4)C(=O)C3N2Nc2ccc(C#N)cc2)o1 (stereo not given),0.304,1.07 (inactive),-1.05 (inactive),1.4 (inactive),-0.22 (inactive),0.337,-0.0901,0.928,0.0721,-0.0224
CCOC(=O)C1=C[C@@H](C(C)C)N(S(=O)(=O)c2ccc(C)cc2)[C@H]1c1ccc(C(C)C)cc1,0.336,-3.48 (inactive),-0.228 (inactive),-0.676 (inactive),0.359 (inactive),1.58,-0.121,1.05,0.644,0.31
CN1C=C(C(=O)OCCS(C)(=O)=O)C(C(=O)OCCS(C)(=O)=O)=CC(CCCO)=CC1C1CC1 (stereo not given),-0.102,-0.134 (inactive),-0.483 (inactive),-0.844 (inactive),-0.657 (inactive),0.207,-0.128,-0.0089,0.344,0.501
CCCNC(=O)[C@@H]1c2ccccc2C(=O)N(Cc2ccccc2)[C@H]1c1ccc(CO)cc1,-0.0869,-1.98 (inactive),-0.112 (inactive),-0.179 (inactive),0.0988 (inactive),0.624,-0.0405,-0.468,-0.221,-0.461
CCOC(=O)C1=CC[C@@H](c2ccccc2Cl)N(S(=O)(=O)c2ccc(C)cc2)C1,0.149,-5.35 (inactive),-0.602 (inactive),0.173 (inactive),-0.0077 (inactive),0.884,0.0569,0.623,0.738,-0.53
[N-]=[N+]=Nc1ccccc1C[C@]1(C(=O)NCCN2CCOCC2)N=C(c2ccc(OCCCO)cc2)O[C@H]1c1ccccc1,0.577,-2.47 (inactive),0.355 (inactive),0.4 (inactive),-0.604 (inactive),-0.186,0.101,0.729,0.749,0.109
CC(C)C(O)C1C=CC2C(=O)N(c3ccccc3)C(=O)C2N1Nc1ccc(C#N)cc1 (stereo not given),0.612,0.388 (inactive),-0.783 (inactive),0.629 (inactive),0.813 (inactive),0.761,0.388,-0.0618,0.719,0.0011
O=C1C[C@]2(c3ccc([N+](=O)[O-])cc3)C(=O)N(CC(F)(F)F)c3cc(CO)ccc3[C@H]2N1CC12CC3CC(CC(C3)C1)C2,-0.171,-1.89 (inactive),-0.892 (inactive),-0.698 (inactive),0.0632 (inactive),-0.143,0.0091,-0.662,-0.156,0.277
COCCOC(=O)N1C(=O)[C@@]2(c3cc(C#CCNC(N)=O)ccc31)[C@H](c1ccc(OCCO)cc1)N1[C@H](c3ccccc3)[C@H](c3ccccc3)OC(=O)[C@H]1[C@@H]2C(=O)N1CCc2cc(OC)c(OC)cc2C1,0.426,-0.0916 (inactive),-1.59 (inactive),-0.471 (inactive),-0.644 (inactive),0.175,-0.0136,0.0053,-0.193,0.815
O=C1O[C@H](c2ccccc2)[C@H](c2ccccc2)N2[C@H]1[C@@H](C(=O)N1CCN(c3ncccn3)CC1)[C@]1(C(=O)Nc3ccccc31)[C@H]2c1ccc(OCCO)cc1,0.505,-5.5 (inactive),-2.01 (inactive),-0.528 (inactive),-0.222 (inactive),-0.0363,0.0588,1.43,0.36,1.98
CS(=O)(=O)CCOC(=O)C1=CC(c2ccc(CO)cc2)=CC(C2CC2)N(Cc2cc3c(cc2Br)OCO3)C=C1C(=O)OCCS(C)(=O)=O (stereo not given),0.377,-3.38 (inactive),-0.992 (inactive),5.81 (inactive),-2.41 (inactive),1.54,-0.0645,0.0194,1.45,0.595
COc1cc2c(cc1O)C(C)N(Cc1cccc(OC(F)(F)F)c1)CC2 (stereo not given),0.475,-0.842 (inactive),-0.334 (inactive),0.506 (inactive),1.66 (inactive),0.395,0.0528,1.7,1.91,0.204
COc1ccc([Si](C)(C)[C@@H]2[C@@H](CCn3cc([C@H](O)c4ccccc4)nn3)O[C@]3(C(=O)N(Cc4cccc(N5CCOC5=O)c4)c4ccccc43)[C@H]2C)cc1,-0.105,-1.08 (inactive),-1.69 (inactive),0.134 (inactive),-1.36 (inactive),-0.469,-0.292,-0.568,-0.668,-0.98
COC(=O)C[C@H]1O[C@]2(C(=O)N(Cc3ccccc3)c3ccc(NC(C)=O)cc32)[C@@H](C)[C@@H]1[Si](C)(C)c1ccc(OC)cc1,0.0998,-0.796 (inactive),0.695 (inactive),1.84 (inactive),-0.792 (inactive),0.174,-0.251,-0.0471,0.033,0.978
COc1cc(CO)ccc1OC(C)=O,0.226,-2.07 (inactive),-0.433 (inactive),0.0918 (inactive),-0.874 (inactive),0.683,-0.308,0.867,0.388,1.05
COCCOC(=O)N1C(=O)[C@@]2(c3ccccc31)[C@H](C(=O)NC[C@H](O)c1ccccc1)[C@H]1C(=O)O[C@H](c3ccccc3)[C@H](c3ccccc3)N1[C@@H]2c1ccc(OCCO)cc1,0.788,-3.37 (inactive),-1.46 (inactive),-1.83 (inactive),-0.686 (inactive),0.168,0.0588,0.646,0.857,2.29
O=C(CCN1CCOCC1)c1cccc(O)c1,0.361,-2.97 (inactive),-0.779 (inactive),0.182 (inactive),5.37 (inactive),0.802,-0.0962,2.59,1.38,1.82
C=CCC(OC(C)=O)[C@@H]1[C@@H](N(Cc2ccc(-c3ccccc3)cc2)C(=O)Cc2ccc(OC)cc2)c2cc(OCCCO)ccc2N1C(=O)c1ccc2ccccc2n1 (stereo not given in full),-0.167,-1.53 (inactive),0.321 (inactive),0.409 (inactive),0.677 (inactive),0.437,-0.0471,-0.0598,0.0615,-0.111
